{"source": "PubChem BioAssay AID463173", "about": "(ICCB-Longwood Screening Facility, Harvard Medical School, 2010)", "note": "Hit rate of the full screen: of about 52,000 compounds, about 4,300 (8.3%) were called active. Rule as the data show it: active = survival mostly below about 52% (no sharp cut-off); inactive = mostly above about 56%. Only a selection was taken, and actives are over-represented in it overall.", "data": [{"test_system": "DeltatarO mutant", "test": "growth inhibition of S. aureus wild type versus tarO mutant, primary screen, teichoic acid synthesis inhibitors, RN4220, OD600 (AID 463173)", "conditions": "OD600, 18 h, active compounds read low, screened at 18.75 µg/mL (by protocol)", "values": [{"smiles": "CCOC(=O)c1cc(-c2ccc(F)cc2)n(CC(=O)NCc2ccc(OC)cc2)c1C", "survival": "75% (inactive)"}, {"smiles": "CCCn1c(=O)c2sccc2n2c(CCCC(=O)Nc3ccc(C)c(F)c3)nnc12", "survival": "88% (inactive)"}, {"smiles": "CCOC(=O)c1ccc(NC(=O)c2oc3c(c2C)-c2nn(Cc4ccccc4Cl)cc2CC3)cc1", "survival": "68% (inactive)"}, {"smiles": "COc1cccc(CN2CCc3nc(N4CCN(C)CC4)ncc3C2)c1", "survival": "84% (inactive)"}, {"smiles": "Cc1cccc(N2CCN(C(c3ccccc3)c3nnc(-c4ccccc4Cl)o3)CC2)c1C", "note": "(stereo not drawn)", "survival": "51% (inactive)"}, {"smiles": "COc1ccc(CNC(=O)CCCCCn2c(=O)[nH]c3ccccc3c2=O)cc1", "survival": "86% (inactive)"}, {"smiles": "CCN(CC)C(=O)Cn1cc(SCC(=O)Nc2ccccc2F)c2ccccc21", "survival": "103% (inactive)"}, {"smiles": "COc1ccccc1-c1cc(C(=O)Nc2cc(OC)c(OC)c(OC)c2)no1", "survival": "25% (active)"}, {"smiles": "Cc1ccnc(NC(c2cccc(O)c2)c2ccc3ccc(C)nc3c2O)c1", "note": "(stereo not drawn)", "survival": "68% (inactive)"}, {"smiles": "Cc1cccc(C(=O)Oc2c(Sc3ccccc3)c(C)nn2C(C)(C)C)c1", "survival": "57% (inactive)"}, {"smiles": "CCOC(=O)c1cc(-c2ccccc2)n(CC(=O)NCc2ccc(C)cc2)c1C", "survival": "37% (active)"}, {"smiles": "CCn1cc(C(=O)OCC(=O)Nc2cc(C)cc(C)c2)c(=O)c2ccc(C)nc21", "survival": "64% (inactive)"}, {"smiles": "CCOC(=O)c1ccc(NC(=O)c2cn(-c3ccccc3)nc2-c2ccc(C)cc2)cc1", "survival": "57% (inactive)"}, {"smiles": "COc1ccccc1N1CCN(Cc2cc(COC(C)C)c3cccnc3c2O)CC1", "survival": "84% (inactive)"}, {"smiles": "CCOC(=O)c1noc2nc(C)n(CC(=O)Nc3cccc(OC)c3)c(=O)c12", "survival": "108% (inactive)"}, {"smiles": "Cc1ccc(C(=O)/C=C/c2cn(CC(O)CN3CCc4ccccc43)c3ccccc23)cc1", "note": "(stereo not drawn)", "survival": "73% (inactive)"}, {"smiles": "Cc1ccc(Sc2c(C)nn(C(=O)COc3ccccc3)c2C)cc1", "survival": "25% (active)"}, {"smiles": "Cc1ccc(C(C)C)c(OCC(=O)Nc2cccc(NC(=O)c3ccco3)c2)c1", "survival": "10% (active)"}, {"smiles": "O=C(NCCS(=O)(=O)N1CCN(c2ccc(F)cc2)CC1)c1cc(=O)c2ccccc2o1", "survival": "94% (inactive)"}, {"smiles": "O=C(NCC1CCCO1)C1CCCN1C(=O)Nc1ccc(Cl)cc1", "note": "(stereo not drawn)", "survival": "84% (inactive)"}, {"smiles": "COC(=O)C12CC3CC(CC(C(=O)OC)(C1)C3=O)C2=O", "survival": "116% (inactive)"}, {"smiles": "CCOc1ccc(N2C(=O)N(Cc3ccc(C)cc3C)c3ccccc3S2(=O)=O)cc1", "survival": "94% (inactive)"}, {"smiles": "CCOc1ccc(-n2c(SCC(=O)NCC3CCCO3)nc3c([nH]c4ccccc43)c2=O)cc1", "note": "(stereo not drawn)", "survival": "74% (inactive)"}, {"smiles": "Cc1ccc2c(=O)cc(C(=O)Nc3c(C(=O)c4ccccc4)oc4ccccc34)oc2c1", "survival": "76% (inactive)"}, {"smiles": "COc1ccccc1NC(=O)C1CCN(c2cnccn2)CC1", "survival": "54% (active)"}, {"smiles": "CCCSc1ncc(Cl)c(C(=O)Nc2ccc(S(=O)(=O)N(C)c3ccccc3)cc2)n1", "survival": "54% (inactive)"}, {"smiles": "CCOC(=O)c1ccc(NC(=O)c2c(NCc3cccc(OC)c3OC)sc3c2CCC3)cc1", "survival": "77% (inactive)"}, {"smiles": "CCOC(=O)c1ccccc1NC(=O)CCc1c(C)nc2ncnn2c1C", "survival": "87% (inactive)"}, {"smiles": "COc1cc(NC(=O)c2cc3c(s2)-c2ccccc2OC3)cc(OC)c1OC", "survival": "55% (inactive)"}, {"smiles": "COc1cccc(-n2cc(C(=O)OCc3ccc(Cl)cc3)c3ccccc3c2=O)c1", "survival": "85% (inactive)"}, {"smiles": "CC(=O)c1c(C)oc2c1cc(NS(=O)(=O)c1ccc(Cl)c(C)c1)c1ccccc12", "survival": "70% (inactive)"}, {"smiles": "CCOc1ccc(Nc2nc(Nc3ccc(OCC)cc3)nc(N3CCOCC3)n2)cc1", "survival": "44% (active)"}, {"smiles": "Cc1cccc(C)c1NC(=O)C(=O)NCC(c1ccc2c(c1)OCO2)N1CCN(C)CC1", "note": "(stereo not drawn)", "survival": "88% (inactive)"}, {"smiles": "Cc1cc(Br)ccc1NC(=O)CCS(=O)(=O)c1cccc2nonc12", "survival": "83% (inactive)"}, {"smiles": "CCOc1ccccc1NC(c1nnc(-c2ccccc2)o1)c1ccc(F)cc1Cl", "note": "(stereo not drawn)", "survival": "1% (active)"}, {"smiles": "COc1cc(NC(=O)CSc2nc(-c3cccs3)cc(C(F)(F)F)n2)cc(OC)c1OC", "survival": "49% (inactive)"}, {"smiles": "Cc1ccc(CN(C(=O)COc2cccc([N+](=O)[O-])c2)c2ccccn2)o1", "survival": "62% (inactive)"}, {"smiles": "Cc1ccc(CNC(=O)c2nnc(Cc3ccc(Cl)cc3)o2)cc1", "survival": "99% (inactive)"}, {"smiles": "CCOC(=O)c1ccc(NC(=O)Cn2c(=O)cc(C)c3c(C)nn(-c4ccc(CC)cc4)c32)cc1", "survival": "71% (inactive)"}, {"smiles": "Cc1ccc(Cn2ccnc2SCC(=O)Nc2nnc(C)s2)cc1", "survival": "55% (inactive)"}, {"smiles": "Cc1ccc(OCCSc2nc3ccccc3n2CC(=O)N2CCOCC2)cc1C", "survival": "53% (inactive)"}, {"smiles": "CCc1ccc2nc(N(CCN(CC)CC)C(=O)c3ccco3)sc2c1", "survival": "54% (inactive)"}, {"smiles": "CC(C)CN1CCc2nc(N3CCN(C)CC3)ncc2C1", "survival": "83% (inactive)"}, {"smiles": "COc1ccc(-c2cc(C(=O)N3CCN(c4ccccc4)CC3)no2)cc1", "survival": "77% (inactive)"}, {"smiles": "Clc1ccc(CN2CCc3nc(Nc4ccc5c(c4)OCCO5)ncc3C2)cc1", "survival": "94% (inactive)"}, {"smiles": "O=C(COC(=O)c1cc(-c2cccs2)nc2ccccc12)c1ccccc1", "survival": "45% (inactive)"}, {"smiles": "O=S(=O)(Nc1cccc(-c2ccc(N3CCOCC3)nn2)c1)c1ccccc1C(F)(F)F", "survival": "89% (inactive)"}, {"smiles": "Cc1ccccc1N1CC(c2nc3ccccc3n2CCC2CCCCC2)CC1=O", "note": "(stereo not drawn)", "survival": "16% (active)"}, {"smiles": "O=C(CC1C(=O)N(c2ccc(F)cc2)C(=O)N1Cc1ccc2c(c1)OCO2)Nc1ccc(F)cc1", "note": "(stereo not drawn)", "survival": "72% (inactive)"}, {"smiles": "Cc1ccc(Cl)cc1NC(=O)COCc1cc(-c2ccco2)on1", "survival": "83% (inactive)"}, {"smiles": "Cc1nc(N2CCOCC2)c2c(C(=O)N3CCN(c4cccc(C(F)(F)F)c4)CC3)c(C)oc2n1", "survival": "105% (inactive)"}, {"smiles": "COc1ccccc1CNc1ccc(-c2nc(-c3ccncc3)no2)cc1[N+](=O)[O-]", "survival": "45% (active)"}, {"smiles": "Cc1ccccc1COC(=O)c1nn(-c2ccccc2)nc1N", "survival": "-1% (active)"}, {"smiles": "Cc1ccc(-n2ncc(C(=O)N3CCN(c4ccccn4)CC3)c2C2CCN(C(=O)OC(C)(C)C)CC2)cc1", "survival": "81% (inactive)"}, {"smiles": "N#C/C(=C/Nc1cccc2ccccc12)c1nc2ccccc2o1", "survival": "54% (inactive)"}, {"smiles": "Cc1cc(C)cc(NC(=O)C(=O)NCC(c2cccnc2)N2CCc3ccccc32)c1", "note": "(stereo not drawn)", "survival": "43% (active)"}, {"smiles": "CCCCn1c(SCC(=O)c2ccccc2)nc2sc3c(c2c1=O)CCCC3", "survival": "44% (active)"}, {"smiles": "CC(C)NC(=O)C1CCN(C(=O)NCc2ccccc2)CC1", "survival": "93% (inactive)"}, {"smiles": "COc1ccc(OC)c(CNS(=O)(=O)c2ccc3[nH]c4c(c3c2)CCCCC4)c1", "survival": "79% (inactive)"}, {"smiles": "Cc1ccc(C(=O)Nc2ccc(S(=O)(=O)N3CCC(c4nc5ccccc5s4)CC3)cc2)cc1", "survival": "61% (inactive)"}, {"smiles": "O=C(Nc1cccc(C(F)(F)F)c1)c1cccc(C(=O)Nc2cccc(C(F)(F)F)c2)c1", "survival": "84% (inactive)"}, {"smiles": "COC(=O)CN1C(=O)C(C)(C)c2cc(S(=O)(=O)Nc3ccc(C(C)C)cc3)ccc21", "survival": "79% (inactive)"}, {"smiles": "COc1ccc(-n2c(SCC(=O)NC3CCCCC3)nc3c([nH]c4ccccc43)c2=O)cc1", "survival": "37% (active)"}, {"smiles": "O=C(Nc1ccc(C(F)(F)F)cc1)c1cc(S(=O)(=O)NC2CCCCC2)ccc1F", "survival": "92% (inactive)"}, {"smiles": "COc1ccc(Cn2ccc3nc(C)c(C(=O)N4CCN(c5ccccc5F)CC4)cc3c2=O)cc1", "survival": "63% (inactive)"}, {"smiles": "CCCC1=Nc2cc(C(=O)NC3CCCC3)ccc2Sc2ccc(C)cc21", "survival": "46% (active)"}, {"smiles": "COc1cccc(CNC(=O)c2ccc(Cn3c(SCc4ccccc4)nc4cccnc43)cc2)c1", "survival": "74% (inactive)"}, {"smiles": "Cc1cccc(-c2nc(C)c(CCNC(=O)C(=O)Nc3ccc(C)c(C)c3)s2)c1", "survival": "88% (inactive)"}, {"smiles": "CN(C)c1ccc(CNS(=O)(=O)c2csc(C(N)=O)c2)cc1", "survival": "60% (inactive)"}, {"smiles": "Cc1ccc(CNC(=O)c2cc(-c3ccc(C)c(C)c3)nc3ccccc23)cc1", "survival": "74% (inactive)"}, {"smiles": "Cc1ccc(C)c(N2CCN(C(=O)c3cn(CC(C)C)c(=O)c4c3c3ccccc3n4C)CC2)c1", "survival": "28% (inactive)"}, {"smiles": "COc1ccccc1NC(=O)CCn1cnc2ccccc2c1=O", "survival": "92% (inactive)"}, {"smiles": "COc1ccc(OC)c(C2NC(=O)NC(C)=C2C(=O)Nc2cc(C)cc(C)c2)c1", "note": "(stereo not drawn)", "survival": "47% (inactive)"}, {"smiles": "CCOc1cc(C(=O)Nc2cccc3cccnc23)cc(OCC)c1OCC", "survival": "10% (active)"}, {"smiles": "CCc1ccc(-c2nn(CC(=O)NC3CCCCC3)c3c2cnc2ccc(OC)cc23)cc1", "survival": "98% (inactive)"}, {"smiles": "Cc1ccc(CSc2ncc(Cl)c(C(=O)NCc3ccccc3)n2)cc1", "survival": "79% (inactive)"}, {"smiles": "COc1cccc(CN2C(=O)C3(SCC(=O)N3c3ccc(C)c(Cl)c3)c3ccccc32)c1", "note": "(stereo not drawn)", "survival": "52% (active)"}, {"smiles": "Cn1c(COc2ccccc2Br)nc2ccccc21", "survival": "92% (inactive)"}, {"smiles": "O=C(NC1CCCC1)c1ccc(CSc2nc3cccnc3n2Cc2ccccc2)cc1", "survival": "95% (inactive)"}, {"smiles": "COc1cc(-c2noc(-c3ccc(NC4CCCCC4)c([N+](=O)[O-])c3)n2)cc(OC)c1OC", "survival": "76% (inactive)"}, {"smiles": "COc1ccc(C2CC(=O)c3c([nH]c(C(=O)OC4CCCC4)c3C)C2)cc1OC", "note": "(stereo not drawn)", "survival": "128% (inactive)"}, {"smiles": "CC(=O)c1cccc(NC(=O)C(Cc2ccccc2)NS(=O)(=O)c2ccc(Br)s2)c1", "note": "(stereo not drawn)", "survival": "116% (inactive)"}, {"smiles": "CCSc1nnc2c(n1)OC(c1ccc(C)s1)Nc1ccccc1-2", "note": "(stereo not drawn)", "survival": "71% (inactive)"}, {"smiles": "COc1cc2c(cc1NC(=O)COc1ccc(Br)cc1C)oc1ccccc12", "survival": "119% (inactive)"}, {"smiles": "CCc1ccccc1N(CC)C(=O)c1cc2c(s1)-c1ccccc1SC2", "survival": "-1% (active)"}, {"smiles": "CC1=C(C(=O)NCc2cccc(Br)c2)C2(CCCCC2)OC1=O", "survival": "83% (inactive)"}, {"smiles": "CCc1nn2c(-c3ccccc3OC)ccnc2c1-c1ccccc1", "survival": "0% (active)"}, {"smiles": "C/C=N/NC(=O)c1ccccc1", "survival": "93% (inactive)"}, {"smiles": "Cc1cc(C)cc(NC(=O)Cc2noc3ccccc23)c1", "survival": "54% (active)"}, {"smiles": "COc1cc(C)ccc1OCCSc1nc2ccc(NC(=O)c3ccc4c(c3)OCO4)cc2s1", "survival": "64% (inactive)"}, {"smiles": "Cc1ccc(C)c(Nc2nc(-c3ccccc3)c3cc(Br)ccc3n2)c1", "survival": "43% (active)"}, {"smiles": "COc1ccc(OC)c(NC(=O)COCc2cc(-c3ccco3)on2)c1", "survival": "49% (inactive)"}, {"smiles": "Cc1noc(-c2ccc(N3CCCCC3C)c([N+](=O)[O-])c2)n1", "note": "(stereo not drawn)", "survival": "108% (inactive)"}]}]}
